# Source: PubChem (The Scripps Research Institute Molecular Screening Center)
# FBW7 activator – activators of human E3 ligase FBW7; AlphaScreen FBW7–phospho-cyclin E peptide binding, activator screen; normalized activity (activation), % at 26.1 µM; hit rate 0.13% among 650,000; AID 1259310; in the data active = normalized activity above about 1.9%;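 note: purified mutant Fbw7 with reduced substrate affinity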
# MITF primary – blocks human microphthalmia-associated transcription factor | inhibition, % at 2.6 µM | AlphaScreen MITF homodimerization, bead proximity signal | hit rate 0.91% among 650,000 | O75030; in the data active = inhibition above about 50%
# GPR151 activ – activators of human GPR151 | Q8TDV0 | PathHunter beta-arrestin GPR151 cells, luminescence | activation, % at 11.2 µM | hit rate 1% among 650,000 | AID 1508602; in the data active = activation above about 4.9%
# TEAD-YAP inh – TEAD-YAP interaction inhibition; HEK-TIYL cells, TEAD-Gal4/YAP UAS-luciferase luminescence; inhibition, % at 9.12 µM; hit rate 1.4% among 640,000; in the data active = inhibition above about 32%
# GPR151 confirm – confirmation of human GPR151 activators | shares compounds with GPR151 activ | AID 1508609 | 6,700 tested, under 10 active | GPR151 PathHunter beta-arrestin cells, luminescence, 90 min; % of EA-reagent control over plate median | activation, % at 11.2 µM;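 active = mean percent activation across replicates above the confirmation screen cutoff of 4.91%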
# GPR119 ag – counter-screen for GPR151 activators: effect on human GPR119. shares compounds with GPR151 activ. GPR119 PathHunter beta-arrestin cells, luminescence, 90 min; 0 = compound-well median, 100 = enzyme-acceptor control. activation, % at 11.2 µM. hit rate 0.3% among 6,700;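 active = mean percent activation in the counterscreen above 29.09%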;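 note: counterscreen on off-target GPR119 to flag nonselective hits from the GPR151 activator screen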
# Target sequence (Q8TDV5 whole entry, looked up): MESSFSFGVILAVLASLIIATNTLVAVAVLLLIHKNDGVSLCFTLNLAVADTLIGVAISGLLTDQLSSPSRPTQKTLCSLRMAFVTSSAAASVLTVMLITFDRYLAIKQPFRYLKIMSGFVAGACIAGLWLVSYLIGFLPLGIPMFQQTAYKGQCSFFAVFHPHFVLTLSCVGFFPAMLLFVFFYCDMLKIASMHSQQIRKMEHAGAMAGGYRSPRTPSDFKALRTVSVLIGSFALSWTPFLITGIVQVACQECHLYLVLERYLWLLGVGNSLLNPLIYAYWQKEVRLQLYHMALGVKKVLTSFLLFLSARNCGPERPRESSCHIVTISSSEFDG
# Numbers stand for hits; i = inactive; nt = no result shown; ! = not active in a repeat. The list is not random: actives were taken first. Their share in the collection is about 3.5%.
SMILES,FBW7 activator,MITF primary,GPR151 activ,TEAD-YAP inh,GPR151 confirm,GPR119 ag
COCCCNC(=O)CN(c1cc(Cl)ccc1Cl)S(C)(=O)=O,i,i,10.6,i,i,i
O=C(Nc1cccc(Cl)c1)c1ccc(F)c(S(=O)(=O)N2CCc3ccccc3C2)c1,i,i,5.4,i,i,i
CC(C)NC(=O)CSc1nnc(-c2cccnc2)n1CCc1ccccc1,i,i,9.5,i,i,i
Cc1n[nH]c(=S)n1/N=C/c1ccc(F)cc1,i,i,5.4,i,i,i
Cc1nn(-c2ccccc2)c(Cl)c1/C=N\O,i,i,5.1,i,i,i
CCOc1ccccc1NC(=O)c1ccoc1C,i,i,5.9,i,i,i
COC(=O)c1nnn(-c2nonc2N)c1C(=O)OC,i,i,6.0,i,i,i
Cc1nc2ccc(NS(=O)(=O)c3ccc(O)c(C(=O)O)c3)cc2s1,i,i,i,i,nt,nt
CCOc1cccc2cc(-c3cn4cc(C)ccc4n3)c(=O)oc12,i,i,11,i,i,i
COCCn1c(=NC(=O)CCS(=O)(=O)c2ccccc2)sc2cc(OC)ccc21,i,i,6.7,i,i,i
O=C1C2CC=CCC2C(=O)N1CC(=O)N(Cc1ccccc1)C1CCS(=O)(=O)C1 (stereo not given),i,i,i,i,nt,nt
CCC(C)CC(=O)N1CCC(C2(CCC(C)C)NC(=O)N(CCN(C)C)C2=O)CC1 (stereo not given),i,i,7.5,i,i,i
Cc1cccc(NC(=O)c2nc[nH]c2C(=O)Nc2cccc(C)c2)c1,i,i,6.6,i,i,i
O=C(Nc1ccc(O)cc1)c1cccc(N2C(=O)c3cccc([N+](=O)[O-])c3C2=O)c1,i,i,i,i,nt,nt
CC(C)(c1ccccc1)c1ccc(OCC(=O)Nc2ccccc2C(N)=O)cc1,i,i,i,i,nt,nt
Oc1oc(-c2ccccc2Br)nc1C=Nc1ccc(Br)cc1,i,i,i,i,nt,nt
CCOC(=O)C[n+]1c(C)sc2ccc(OC)cc21,i,i,6.1,i,i,i
CCOC(=O)c1c(NC(=O)COc2ccc3c(C)cc(=O)oc3c2)sc2c1CCC(C)C2 (stereo not given),i,i,5.4,i,i,i
CC(=O)c1ccc(NC(=O)Nc2ccc(CC(=O)O)cc2)cc1,i,i,6.6,i,i,i
N#Cc1cccc(NC(=O)c2cc(Cl)ccc2Cl)c1,i,i,i,i,nt,nt
COc1ccc(C2C(C(=O)OCCc3ccccc3)=C(C)NC3=C2C(=O)CC(c2ccccc2)C3)cc1 (stereo not given),i,i,i,i,nt,nt
CCC(CC)C(=O)Nc1ccc(S(=O)(=O)N2CCC(c3nc4ccccc4[nH]3)CC2)cc1,i,i,i,i,nt,nt
Cc1c(NC(=O)C(C)N2C(=O)C3C4CCC(C4)C3C2=O)ccc(Br)c1Cl (stereo not given),i,i,12.9,i,i,i
Cc1cc(NC(=O)CSc2nc3ccsc3c(=O)n2-c2ccc(C(N)=O)cc2)no1,i,i,5.0,i,i,i
CCCNc1cc(C)nc(Nc2ccccc2)n1,i,i,14,i,i,i
SMILES,FBW7 activator,MITF primary,GPR151 activ,TEAD-YAP inh,GPR151 confirm,GPR119 ag
O=C(Nc1ccccc1)c1ccccc1Nc1ccnc(Nc2ccc(N3CCOCC3)cc2)c1,i,i,i,i,nt,nt
CC(=O)Nc1cnn(-c2ccc(C(=O)NC(c3ccncc3)c3ccccc3C)cc2)c1 (stereo not given),i,i,5.4,i,i,i
O=C(CS(=O)(=O)c1ccccc1)NCc1ccc2c(c1)OCO2,i,i,5.1,i,i,i
Cc1ccc(C)c(N(CC(=O)NC(C(C)C)C(C)C)S(C)(=O)=O)c1,i,i,5.9,i,i,i
Cc1ccc(N2CC(NC(=O)C3CCCC3)CC2=O)cc1C (stereo not given),i,i,5.5,i,i,i
CCc1[nH]n2c(=O)c(Cl)c(C)nc2c1-c1cccs1,i,i,7.3,i,i,i
CN(C)c1cccc(C(=O)OCc2nnc(-c3ccccc3)o2)c1,i,i,6.6,i,i,i
COc1cc2nc(Oc3ccccc3)nc(Nc3ccc(NC(C)=O)cc3)c2cc1OC,i,i,7.4,i,i,i
COC(=O)c1ccc(C2C3=C(CC(C)(C)CC3=O)N(c3cccc(C(F)(F)F)c3)C3=C2C(=O)CC(C)(C)C3)cc1,i,i,6.8,i,i,i
O=C(CNC(=S)N(Cc1ccccc1)Cc1ccccc1F)NCc1ccc2c(c1)OCO2,i,i,i,i,nt,nt
CCCC1(C2CCN(Cc3ccc(O)cc3)CC2)NC(=O)N(CC2CCCO2)C1=O (stereo not given),i,i,6.0,i,i,i
O=C(NCCc1c[nH]c2ccccc12)c1cc2ccccc2o1,i,i,i,i,nt,nt
CCC(C)NC(=O)CSc1ncccc1C(=O)O (stereo not given),i,i,5.1,i,i,i
CCNc1nc(OC(C(F)(F)F)C(F)(F)F)nc(N2CCCCC2)n1,i,i,6.0,i,i,i
O=C(OCC(=O)C12CC3CC(CC(C3)C1)C2)C1COc2ccccc2O1 (stereo not given),i,i,i,i,nt,nt
O=C1c2ccccc2C(=O)N1CCOc1ccc(Br)cn1,i,i,6.0,i,i,i
CCOC(=O)N1CCN(C(=O)CN(c2ccccc2Br)S(C)(=O)=O)CC1,i,i,7.6,i,i,i
N#CCCn1cc(CNCc2ccccc2)c(-c2ccc(F)cc2)n1,i,i,i,i,nt,nt
Oc1ccc(CN2CCN(c3ccccc3F)CC2)c2cccnc12,i,i,i,i,nt,nt
O=C(Oc1ccccc1[N+](=O)[O-])c1ccccc1Cl,i,i,10,i,i,i
COc1ccc2nc(NC(=O)c3sc4nc(C)[nH]c(=O)c4c3C)sc2c1,i,i,i,i,nt,nt
O=C(NC1CCCCC1)C1CC(O)CN1C(=O)Nc1ccccc1 (stereo not given),i,i,i,i,nt,nt
Cc1cc(NCc2ccccc2)nc(-c2ccccc2)n1,i,i,5.2,i,i,i
O=C(NC1CCCCC1)C(F)(F)C(F)(F)C(=O)NC1CCCCC1,i,i,i,i,nt,nt
NS(=O)(=O)c1ccc(NC(=O)c2ccc(-c3nc4ccccc4s3)s2)cc1,i,i,i,i,nt,nt
SMILES,FBW7 activator,MITF primary,GPR151 activ,TEAD-YAP inh,GPR151 confirm,GPR119 ag
CNC(=O)CSc1nnc(-c2cccnc2)n1CCc1ccccc1,i,i,i,i,nt,nt
Cc1ccc(N(CC(=O)Nc2ccccc2F)S(C)(=O)=O)cc1Cl,i,i,14.9,i,i,i
CCOC(=O)c1c(NC(=O)Nc2ccc(Cl)cc2)sc2c1CC(C)(C)OC2,i,i,5.2,i,i,i
CCn1c2ccccc2c2cc(/C=N/n3cn[nH]c3=S)ccc21,i,i,5.0,i,i,i
CCOC(=O)c1ccccc1NC(=O)Nc1ccc(F)cc1,i,i,7.5,i,i,i
COCCN(C)Cc1ccc(OCC(O)CN2CCc3ccccc3C2)cc1 (stereo not given),i,i,i,i,nt,nt
COc1cccc(CNc2nn[nH]n2)c1OC,i,i,8.4,i,i,i
CC1=NN(c2cc(C)cc(C)c2)C(=O)C1,i,i,i,i,nt,nt
COCCNc1oc(-c2ccccc2)nc1S(=O)(=O)c1ccc(Cl)cc1,i,i,i,i,nt,nt
Cc1cc(-c2ccncc2)ccc1NC(=O)C1COc2ccccc2O1 (stereo not given),i,i,i,i,nt,nt
